Laboratory results published in PubChem BioAssay (NCATS).
Where “and” joins values, the source holds several entries; their conditions need not be identical. Equal values may be shown once. Inconclusive results are not listed. Calls of active or inactive are those of the source. Calls come from the whole dose curve; as a rule, active = well fitted inhibition curve with a large enough effect; inconclusive = small, poorly fitted or top-dose-only effect; inactive = flat fitted curve, though single readings scatter.

Legend:
Experiment in all cases: qHTS profiling for inhibitors of Plasmodium falciparum proliferation (AID 504749); note: nearly all actives have a fitted effect of over 60% in size
Conditions in all cases: P. falciparum in erythrocytes, SYBR Green DNA, 72 h; series mostly up to 28.7 µM
DIV14 = tested on: DIV14
Method in brief: (§1)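 Infected RBCs, 0.3% parasitemia/2.5% Hct final; cpd 72 h, 37 C, 5% CO2; lysis buffer with saponin/triton/SYBR Green I, o/n RT dark; FI 485/535; norm. to artemisinin (0.29 uM) and DMSO.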

DIV17 = tested on: DIV17
Method in brief: as §1

DIV30 = tested on: DIV30
Method in brief: as §1

Dd2 = tested on: Dd2
Method in brief: as §1

ECU = tested on: ECU
Method in brief: as §1

FAB9 = tested on: FAB9
Method in brief: as §1

GB4 = tested on: GB4
Method in brief: as §1

HB3 = tested on: HB3
Method in brief: as §1

ICS = tested on: ICS
Method in brief: as §1

JCK = tested on: JCK
Method in brief: as §1

N140 = tested on: N140
Method in brief: as §1

P93_24 = tested on: P93_24
Method in brief: as §1

P94_40 = tested on: P94_40
Method in brief: as §1

PAD = tested on: PAD
Method in brief: as §1

PC15 = tested on: PC15
Method in brief: as §1

PC26 = tested on: PC26
Method in brief: as §1

PC49 = tested on: PC49
Method in brief: as §1

SC27B = tested on: SC27B
Method in brief: as §1

TAB109 = tested on: TAB109
Method in brief: as §1

TAB113 = tested on: TAB113
Method in brief: as §1

Measured: Potency
Potency is the fitted concentration of half-maximal effect.

CCNc1nc(Cl)nc(NCC)n1
inactive: all assays above

CC[n+]1c(-c2ccccc2)c2cc(N)ccc2c2ccc(N)cc21
active: DIV14 53.6 nM and 107 nM | DIV17 53.6 nM and 151 nM | DIV30 426 nM and 1.9 µM | Dd2 20 nM and 100 nM | ECU 141 nM and 447 nM | FAB9 79.4 nM and 89.1 nM | GB4 75.7 nM and 169 nM | HB3 126 nM and 316 nM | ICS 44.7 nM and 126 nM | JCK 79.4 nM and 282 nM | N140 141 nM and 316 nM | P93_24 63.1 nM and 158 nM | P94_40 70.8 nM and 355 nM | PAD 199 nM and 316 nM | PC15 251 nM and 891 nM | PC26 1.51 µM and 2.13 µM | PC49 178 nM and 316 nM | SC27B 126 nM and 355 nM | TAB109 70.8 nM and 158 nM | TAB113 100 nM and 316 nM

O=C(O)c1nn(Cc2ccc(Cl)cc2Cl)c2ccccc12
inactive: all assays above

C[N+](C)(C)CCOC(=O)C(O)(c1ccccc1)c1ccccc1
inactive: all assays above

CC(C)C(Br)C(=O)NC(N)=O (stereo not given)
inactive: all assays above

CCCCCCCCCCCC[N+](C)(C)CCOc1ccccc1
active: DIV14 5.36 µM | DIV17 8.49 µM | DIV30 13.5 µM | Dd2 3.55 µM | ECU 5.01 µM | FAB9 7.94 µM | GB4 5.36 µM | HB3 6.31 µM | ICS 2.24 µM | JCK 12.6 µM | N140 7.94 µM | P93_24 4.47 µM | P94_40 4.47 µM | PAD 7.94 µM | PC15 10 µM | PC26 13.5 µM | PC49 8.91 µM | SC27B 7.08 µM | TAB109 5.01 µM | TAB113 4.47 µM

CCCCCCCCC(=O)NCc1ccc(O)c(OC)c1
inactive: all assays above

CC(Cc1ccccc1)NCc1ccccc1Cl (stereo not given)
inactive: ECU | FAB9 | HB3 | JCK | PC15 | PC49 | SC27B
active: Dd2 12.6 µM

COc1ccc(C(=O)N2CCCC2=O)cc1
not listed: DIV17
inactive: all other assays above

O=C1NCN(c2ccccc2)C12CCN(CCCOc1ccc(F)cc1)CC2
active: DIV14 8.49 µM | Dd2 8.91 µM | GB4 6.75 µM | P93_24 8.91 µM
inactive: ECU | FAB9 | HB3 | JCK

CNC(=O)NC(O)C(Cl)(Cl)Cl (stereo not given)
not listed: DIV14
inactive: all other assays above

CCN(CC)CCOC(=O)C(C)(c1ccccc1)c1ccccc1
active: DIV17 6.01 µM | Dd2 0.0891 µM
inactive: FAB9 | HB3 | JCK

ClC1=C(Cl)C2(Cl)C(CBr)CC1(Cl)C2(Cl)Cl (stereo not given)
not listed: ICS
inactive: all other assays above

CC(C)(C)OC(=O)c1ncn2c1[C@@H]1CCCN1C(=O)c1c(Br)cccc1-2
not listed: DIV17 | ICS
inactive: all other assays above

CC(C)NCC(O)c1ccc(N)c(C#N)c1 (stereo not given)
not listed: PC26
inactive: all other assays above

c1cc2c(c(N3CCNCC3)c1)OCCO2
not listed: DIV17
inactive: all other assays above

CN1C[C@@H](NS(=O)(=O)N(C)C)C[C@@H]2c3cccc4c3c(cn4C)C[C@H]21
not listed: DIV30 | Dd2 | ICS | P93_24 | P94_40 | TAB109
inactive: all other assays above

CCC1(c2ccccc2)CCC(=O)NC1=O (stereo not given)
active: ICS 11.2 µM
not listed: DIV17 | GB4 | HB3 | P93_24
inactive: all other assays above

CN1C(=O)CN=C(c2ccccc2)c2cc([N+](=O)[O-])ccc21
not listed: HB3
inactive: all other assays above

Nc1ccc(N)cc1
inactive: Dd2 | HB3 | JCK | PC49
active: DIV14 15.1 µM | DIV17 15.1 µM | GB4 15.1 µM

CC[C@]1(O)CC[C@H]2[C@@H]3CCC4=CCCC[C@@H]4[C@H]3CC[C@@]21C
inactive: Dd2 | ECU | FAB9 | GB4 | HB3 | JCK | PC15 | PC26 | PC49 | TAB109
active: P94_40 11.2 µM

C=CCOC(Cn1ccnc1)c1ccc(Cl)cc1Cl (stereo not given)
active: DIV14 5.36 µM | DIV17 8.49 µM | DIV30 7.57 µM | Dd2 7.08 µM | ECU 3.98 µM | GB4 4.78 µM | HB3 11.2 µM | ICS 2.51 µM | N140 5.62 µM | P93_24 3.98 µM | P94_40 10 µM | PAD 8.91 µM | PC15 8.91 µM | PC26 7.57 µM | SC27B 10 µM | TAB109 7.94 µM | TAB113 8.91 µM

C[C@]12Cc3nonc3C[C@@H]1CC[C@@H]1[C@@H]2CC[C@@]2(C)[C@H]1CC[C@]2(C)O
not listed: ICS
inactive: all other assays above

CN1C(=O)[C@@H](NC(=O)c2cc3ccccc3[nH]2)N=C(c2ccccc2)c2ccccc21
inactive: FAB9 | JCK | PC15 | PC49
active: DIV14 12 µM | DIV17 10.7 µM | Dd2 11.2 µM | ECU 10 µM | GB4 15.1 µM | ICS 8.91 µM | P94_40 11.2 µM

C[C@]12C=CC(=O)C=C1CC[C@@H]1[C@@H]2CC[C@@]2(C)[C@H]1CC[C@]2(C)O
active: DIV30 16.9 µM
not listed: DIV14 | DIV17 | GB4 | PC26
inactive: all other assays above

CNC(=O)Oc1cccc2ccccc12
active: P94_40 12.6 µM
not listed: DIV14 | GB4 | ICS | P93_24 | PAD | PC15 | PC26
inactive: all other assays above

COc1ccc(CN2CCNCC2)c(OC)c1OC
not listed: DIV14 | DIV17 | DIV30 | GB4 | PC26
inactive: all other assays above

C#C[C@]1(O)CC[C@H]2[C@@H]3CCC4=CC(=O)CCC4=C3C=C[C@@]21CC
active: DIV14 4.26 µM | DIV17 5.36 µM | ECU 11.2 µM | HB3 10 µM | ICS 8.91 µM | PC15 6.31 µM | PC26 6.01 µM | PC49 8.91 µM | TAB109 12.6 µM
inactive: JCK

COCC(=O)N(c1c(C)cccc1C)C(C)C(=O)OC (stereo not given)
not listed: ECU | N140 | P93_24 | P94_40 | PAD | TAB109
inactive: all other assays above

O=C(NC(=O)c1c(F)cccc1F)Nc1cc(Cl)c(OC(F)(F)C(F)C(F)(F)F)cc1Cl (stereo not given)
active: P93_24 8.91 µM | P94_40 12.6 µM | TAB113 11.2 µM
inactive: DIV14 | DIV17 | DIV30 | FAB9 | GB4 | JCK | PC15 | PC26

N#Cc1nn(-c2c(Cl)cc(C(F)(F)F)cc2Cl)c(N)c1S(=O)C(F)(F)F (stereo not given)
inactive: PC49
active: DIV14 4.78 µM | DIV17 7.57 µM | DIV30 9.53 µM | GB4 7.57 µM | ICS 5.62 µM | N140 7.94 µM | PC15 12.6 µM | PC26 9.53 µM | SC27B 5.01 µM | TAB113 6.31 µM

Cc1c(Cl)c(=O)oc2cc(OP(=O)(OCCCl)OCCCl)ccc12
inactive: FAB9 | PC15 | PC49
active: DIV14 8.49 µM | ECU 10 µM | GB4 12 µM | HB3 11.2 µM | ICS 11.2 µM | N140 8.91 µM | P93_24 11.2 µM | P94_40 6.31 µM | SC27B 7.94 µM | TAB109 10 µM | TAB113 10 µM

Oc1ccc2[nH]cc(CCCCN3CC=C(c4ccccc4)CC3)c2c1
active: DIV14 13.5 µM | DIV17 13.5 µM | Dd2 11.2 µM | GB4 9.53 µM | ICS 8.91 µM | P93_24 11.2 µM | PC26 13.5 µM
inactive: FAB9 | JCK

Clc1ccc(CO/N=C(\Cn2ccnc2)c2ccc(Cl)cc2Cl)c(Cl)c1
active: DIV14 1.51 µM | DIV17 1.9 µM | DIV30 3.38 µM | Dd2 4.47 µM | ECU 2.24 µM | GB4 1.69 µM | HB3 7.94 µM | ICS 1.12 µM | N140 2.24 µM | P93_24 2.24 µM | P94_40 2.82 µM | PAD 2.51 µM | PC15 3.16 µM | PC26 4.26 µM | SC27B 3.16 µM | TAB109 3.55 µM | TAB113 2.51 µM

COP(=O)(OC)C(O)C(Cl)(Cl)Cl (stereo not given)
not listed: ECU | GB4 | ICS
inactive: all other assays above

OC(c1ccccc1)(c1ccccc1)C1CCNCC1
not listed: DIV14 | DIV17 | DIV30 | ICS | PC15 | PC49
inactive: all other assays above

CN1CCc2cc(Cl)c(O)cc2[C@H]2c3ccccc3CC[C@@H]21
active: Dd2 10 µM
inactive: FAB9 | JCK | PAD | PC15 | PC49 | TAB113

COP(=O)(OC)OC=C(Cl)Cl
not listed: ICS
inactive: all other assays above
